# High-throughput results: PubChem BioAssay, several laboratories
# Shown are actives, neighbours in structure and some others; about 3% of the full set was active somewhere.
# MITF TRPM1 inh: inhibitors of MITF-dependent TRPM1 promoter reporter, primary screen, cell-based, SK-MEL-5, single point, luciferase. SK-MEL-5 TRPM1 promoter luciferase, 24 h. AID 488899, 2010. 330,000 compounds, 0.83% hits. inhibition, % at 12.5 µM;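 active = mean inhibition across replicates of 60% or more, whatever share of single replicates reaches that level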
# ABHD5 PLIN5 PPI: ABHD5-PLIN5 interaction inhibitors, primary screen, cell lysate, split luciferase complementation, luminescence | Perilipin-5 (Homo sapiens) + 1-acylglycerol-3-phosphate O-acyltransferase ABHD5 (Homo … | Split G. princeps luciferase complementation, 4 h | inhibition, % at 4 µM | 360,000 compounds, 0.78% hits | AID 602281, 2012;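 active = inhibition above the mean inhibition across every tested compound plus 3 SD, cut at about 22% in these data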;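 note: 0% = DMSO only wells and the 100% control is not disclosed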
# Target sequence (Q00G26 whole entry, looked up): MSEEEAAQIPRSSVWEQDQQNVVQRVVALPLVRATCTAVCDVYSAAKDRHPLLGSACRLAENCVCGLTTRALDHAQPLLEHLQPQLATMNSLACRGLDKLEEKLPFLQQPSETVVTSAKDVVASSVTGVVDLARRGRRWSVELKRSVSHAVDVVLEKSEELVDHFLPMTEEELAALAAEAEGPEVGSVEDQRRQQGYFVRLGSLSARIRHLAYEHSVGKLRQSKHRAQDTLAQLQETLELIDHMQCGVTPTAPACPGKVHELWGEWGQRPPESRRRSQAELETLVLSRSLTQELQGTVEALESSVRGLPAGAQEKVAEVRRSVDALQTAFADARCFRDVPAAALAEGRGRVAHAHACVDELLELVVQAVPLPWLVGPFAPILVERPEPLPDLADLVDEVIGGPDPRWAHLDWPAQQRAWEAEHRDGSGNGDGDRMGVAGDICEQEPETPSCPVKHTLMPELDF
# Target sequence (Q8WTS1 whole entry, looked up): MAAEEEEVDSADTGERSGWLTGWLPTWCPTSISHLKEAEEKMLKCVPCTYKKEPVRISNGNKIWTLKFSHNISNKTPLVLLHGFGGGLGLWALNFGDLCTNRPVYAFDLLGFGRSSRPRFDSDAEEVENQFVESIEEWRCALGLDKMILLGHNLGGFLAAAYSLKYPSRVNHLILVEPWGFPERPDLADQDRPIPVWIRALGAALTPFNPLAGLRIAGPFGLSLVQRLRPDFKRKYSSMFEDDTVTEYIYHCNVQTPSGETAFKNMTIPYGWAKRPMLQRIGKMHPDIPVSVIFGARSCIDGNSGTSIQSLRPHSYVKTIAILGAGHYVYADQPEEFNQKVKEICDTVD
# Peg3 prom inh: Peg3 promoter-driven luciferase inhibitors, primary screen, cell-based, HeLa, luciferase luminescence | inhibition, % at 20 µM | HeLa PEG-Prom luciferase reporter, overnight | 360,000 compounds, 1.7% hits;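 active = inhibition of at least 50% at 20 µM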
# CF NFkB block: inhibitors of PAF-induced NF-kB signaling, primary screen, cell-based, GFP fluorescence, uHTS | KKLEB NF-kB-GFP reporter, GFP fluorescence overnight | inhibition, % at 5 µM | AID 588850, 2011 | 360,000 compounds, 0.86% hits;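 active = at least 50% inhibition at 5 µM, scaled per plate between neutral and stimulator controls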;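 note: PAF is a Pseudomonas aeruginosa culture filtrate used as stimulus; plate controls were PAF-stimulated DMSO wells for no effect and unstimulated DMSO wells for full effect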
# KKLEB cytotox: cytotoxicity in KKLEB CF airway cells, primary screen, cytotoxicity control for CF NF-kB inhibitor project, cell-based, uHTS, fluorescence assay plates. KKLEB CF airway cells viability, ATPlite luminescence, overnight; hits give low values; cells stimulated with P. aeruginosa culture filtrate. activity change (cytotoxicity), % at 5 µM. 360,000 compounds, 0.36% hits. AID 602141, 2011;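 active = corrected activity change at or below -50% at 5 µM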
# HIF-2a inh: HIF-2a reporter inhibitors, primary screen, luminescence, 786-0 RCC cells | inhibition, % at 18.8 µM | 360,000 compounds, 0.72% hits | 786-0 RCC cells HIF-2a reporter, luciferase luminescence, overnight;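 active = inhibition of the luminescence signal of 40% or more relative to plate controls, in a single-dose primary screen at 18.75 µM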
# Numbers without * were called inactive; . = no result shown.
SMILES,MITF TRPM1 inh,ABHD5 PLIN5 PPI,Peg3 prom inh,CF NFkB block,KKLEB cytotox,HIF-2a inh
N=c1c2c(n(Cc3cccc(Cl)c3)c3c1CCC3)CCCC2,50,9,54*,21,-14,-5
O=C(Cc1csc(Nc2nc(=S)[nH]c3ccccc23)n1)NCCCN1CCN(c2ccccc2F)CC1,66*,5,68*,-56,-32,11
Cc1nn(C)c(C)c1NC(=O)CSc1nc(-c2ccccc2Cl)nc2c1cnn2-c1ccccc1,-15,9,65*,29,-12,18
COC1=C(c2ccccc2)C(=O)c2ccccc2C1=O,75*,-7,10,-42,23,4
Cc1cccc([C@@H]2[C@@H]3C(=O)N(Cc4ccccc4)C(=O)[C@@H]3[C@]3(CC(C)C)C(=O)N(c4cccc(F)c4)C(=O)N23)c1,2,4,7,14,-14,-5
Cc1ccc(NC(=O)Cn2c(O)c(N=NC(N)=S)c3ccccc32)cc1,43,0,22,8,-9,47*
O=C(c1ccccc1C(=O)N1CCN(c2ccccc2)CC1)N1CCN(c2ccccc2)CC1,11,-1,21,-2,-4,5
COc1cccc(/C=N/NC(=O)C(=O)Nc2ccccc2OC(F)(F)C(F)F)c1O,73*,-2,49,9,-9,-6
COc1cc(/C=N/NC(=O)CCn2cnc(-c3ccccc3)c2-c2ccccc2)ccc1O,2,11,53*,-8,4,20
Cn1cnc([N+](=O)[O-])c1Sc1nc(N)nc2c1ncn2C1CC(O)C(CO)O1 (stereo unspecified),44,2,50*,2,9,23
CS(=O)(=O)c1ccc2nc(NC(=O)Nc3ccc(Cl)c(Cl)c3)sc2c1,-14,4,41,25,-7,5
O=C(CCCN1C(=O)/C(=C/c2ccccc2Cl)SC1=S)NNC(=O)c1ccncc1,10,4,21,-9,22,82*
CCCCn1c(SCC(=O)OCC)nc2c(sc(=S)n2-c2ccccc2OC)c1=O,8,10,23,-1,-3,14
On1ccccc1=S,75*,0,100*,-9,1,11
COc1ccc(/C=C/c2c(-c3ccc(OC)cc3)oc3ccc(-c4ccc(OC)cc4)cc23)cc1,8,-4,21,-3,-2,-12
O=C(OCCN1CCCCC1)c1ccccc1Cl,-5,4,0,1,4,5
COc1ccc(C(C(=O)NC2CCCCC2)N(Cc2ccco2)C(=O)c2snc(C(N)=O)c2N)cc1 (stereo unspecified),13,2,58*,8,-14,12
Cc1ccc(NC(=O)CS(=O)CC(=O)N(CC(=O)NC(C)(C)C)c2cccc(C)c2C)cc1 (stereo unspecified),-2,1,2,2,7,13
O=[N+]([O-])c1cc(Cl)c(O)c2ncccc12,23,-6,57*,15,1,3
Cc1ccc(C(C)C)c(OCC(=O)Nc2ccc(Cl)cn2)c1,5,-5,9,18,-2,3
C[C@]12CCC3C(CC[C@H]4CCCC[C@]34C)C1CC[C@@]2(O)CNCCO (stereo partly specified),-29,-8,91*,12,3,13
CCCC1(C(=O)OC)NC(c2ccc(OC)cc2OC)C2C(=O)N(c3cccc(C(C)=O)c3)C(=O)C21 (stereo unspecified),4,-6,0,-10,13,8
CCOc1cc([C@@H]2C[C@H]3CN(c4ccccc4)C(=O)[C@]34CCCN24)ccc1OC,31,-2,98*,5,8,2
Cc1ccc(-c2cn(-c3ccccc3)c3[n+]2CCCS3)cc1,43,9,15,-15,4,17
CC1CCCCN1C(=O)CCNC(=O)Cn1cnc2ccccc2c1=O (stereo unspecified),12,-3,-2,5,1,14
SMILES,MITF TRPM1 inh,ABHD5 PLIN5 PPI,Peg3 prom inh,CF NFkB block,KKLEB cytotox,HIF-2a inh
Cc1ccccc1[C@@]1(C)ON(c2ccccc2C(F)(F)F)C1=O,26,0,79*,49,5,29
O=[N+]([O-])c1cc(Cl)c2cccnc2c1O,8,-1,34,3,11,9
O=C(O)c1cccc(N/N=C/c2ccc(OC(F)(F)F)cc2)c1,74*,5,14,-4,4,17
COc1ccccc1-c1cc(-c2ccccc2)nc(SC(C(N)=O)c2ccccc2)c1C#N (stereo unspecified),38,-1,47,60*,-72*,5
O=C(NCc1ccccc1)NC1(C(=O)Nc2ccc3c(c2)OCCO3)CCCCC1,65*,3,-12,5,-10,-2
Oc1nc(Nc2cccc(Cl)c2)sc1/C=C1\C=Nc2ccccc21,-2,-3,-10,-7,-4,-108
CCS(=O)(=O)Nc1ccc(C2=NN(C(=O)c3ccco3)C(c3ccc(Cl)o3)C2)cc1 (stereo unspecified),13,2,18,13,-2,-8
NCc1ccccc1CS(=O)(=O)N1CCOCC1,-1,-3,10,11,2,1
CC(C)Cn1c(N)c(C(=O)COC(=O)c2cnc(Cl)c(Cl)c2)c(=O)n(C)c1=O,23,3,74*,8,-16,8
COc1cccc(CN2CCC2(C)C(=O)Nc2cccc(Oc3ccccc3)c2)c1OC (stereo unspecified),.,-2,13,0,-1,13
CCC(=O)Nc1ccc2c(c1)nc(CCNC(=O)c1ccco1)n2C,-2,-3,14,-7,2,7
Cc1ccccc1CS(=O)(=O)CC(O)CN1CCCC1=O (stereo unspecified),2,-4,4,-10,8,13
COc1ccc(NC(=O)Cn2nnc(C(=O)NCc3ccccc3)c2N)cc1Cl,7,0,12,17,-11,18
Cc1ccc(NC(=O)Cn2c(O)c(N=NC(N)=O)c3ccccc32)cc1,14,0,21,-14,8,16
CC(C)C[C@@H](CN1CCC[C@@H]1CN1C(=S)NC[C@@H]1Cc1ccc(O)cc1)N1C[C@H](Cc2ccc(O)cc2)N(CCc2ccccc2)C1=S,.,9,78*,37,-11,-22
COc1ccc(NC(=O)c2ccc(Br)o2)cc1,-81,-1,-249,-12,-3,-308
C=CCc1cccc(/C=N/NC(=O)C(=O)Nc2ccc(C)cc2)c1O,-10,-1,-9,4,-1,-33
Cc1cc(C)c2nc(NC(=O)c3ccc([N+](=O)[O-])o3)sc2c1,14,0,-77,-30,-6,-127
CC(C)(C)c1ccccc1NC(=O)Nc1nc(C(N)Cc2ccc(F)cc2)cs1 (stereo unspecified),.,3,98*,28,-10,-5
CC1(C)CC(=O)C2=C(C1)Oc1nc3ccccc3cc1C2C(C#N)C#N (stereo unspecified),80*,18,58*,64*,-5,7
